Results from PubChem BioAssay AID485317 (Broad Institute, 2010).
The whole screen tested about 290,000 compounds, of which about 11,000 (3.8%) were called active.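 Rule for the calls: active = mean replicate inhibition above about 79%, with every replicate also reaching it (limit read from the data); inconclusive = only one of the two criteria met; inactive = mean below limit and not every replicate reaching it.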 The entries come from a sample that favours actives as a whole.

What follows are compounds tested against FAD-linked sulfhydryl oxidase ALR (Homo sapiens) (UniProt P55789) (assay: ALR-catalysed DTT oxidation blockers – biochemical, H2O2 detection, HRP-luminol luminescence, single point, primary screen (AID 485317)). Settings: purified ALR, active compounds read high, concentration not given here.
FAD-linked sulfhydryl oxidase ALR (Homo sapiens), sequence (P55789 whole entry, looked up): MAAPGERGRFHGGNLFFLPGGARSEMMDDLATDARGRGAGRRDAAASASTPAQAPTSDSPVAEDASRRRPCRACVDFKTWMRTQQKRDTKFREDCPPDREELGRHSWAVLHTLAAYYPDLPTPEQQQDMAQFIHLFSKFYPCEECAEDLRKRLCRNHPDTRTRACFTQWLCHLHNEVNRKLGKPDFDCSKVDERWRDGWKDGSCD
With Cc1ccc(CNC(=O)CC(NC(=O)c2ccccc2)c2ccccc2)cc1 (centres undefined) the inhibition was 1.43% (inactive). With COc1cc(C(=O)Nc2ncccc2C)ccc1OCC(=O)N1CCOCC1 the inhibition was -1.3% (inactive). For CCC[C@H]1CCCC/C=C\CCCC(=O)OCCN1C(=O)OC(C)(C)C, the inhibition was -2.32% (inactive). In the case of CCc1nnc(NC(=O)c2cc(S(=O)(=O)N3CCCCC3)ccc2C)s1, the inhibition is reported as -5.04% (inactive). In the case of Cc1nn(CC#N)c(=O)n1N(C)c1ncc(C(F)(F)F)cc1Cl, the inhibition is reported as 0.914% (inactive). With COCC(=O)Nc1c(I)c(C(=O)NCC(O)CO)c(I)c(C(=O)N(C)CC(O)CO)c1I (centres undefined) the inhibition was -12.2% (inactive). With Cc1oc2c(C)c3oc(=O)c(CC(=O)N[C@@H](CC(C)C)C(=O)N[C@@H](Cc4ccccc4)C(=O)O)c(C)c3cc2c1C the inhibition was 40.1% (inactive). For COc1ccc(C)cc1NC(=O)CSc1nc(SC)ns1, the inhibition was -1.75% (inactive). N#Cc1c(-c2cccs2)nc(SCC(=O)c2ccc(Br)cc2)[nH]c1=O was tested, and the inhibition was 98.5% (active). For c1ccc2cc(CCCc3cc4ccccc4cn3)ncc2c1, the inhibition was 2.21% (inactive). For CC(=O)Nc1ccc(C(=O)CSc2nc3ccc(C)cc3[nH]2)cc1, the inhibition was 97.9% (active). For Cc1ccc(OCC(=O)NC(C)c2ccccc2)cc1C (centres undefined), the inhibition was -10.2% (inactive). With CCOc1ccc(Br)cc1S(=O)(=O)N1CCC(C(=O)O)CC1 the inhibition was -9.17% (inactive). CC[n+]1cc(C)ccc1/C=C/c1ccc(N(C)C)cc1 was tested, and the inhibition was 99.4% (active). For Cc1ccc(-n2[nH]c(C)c(/C=N/NC(=O)c3cccc([N+](=O)[O-])c3)c2=O)cc1C, the inhibition was 97% (active). For CC(Oc1cccc(Cl)c1)C(=O)Nc1ccc(S(=O)(=O)Nc2ncccn2)cc1 (centres undefined), the inhibition was 7.5% (inactive). In the case of O=C(COc1ccccc1Cl)N1N=C(c2cccs2)CC1c1ccco1 (centres undefined), the inhibition is reported as 12.6% (inactive). N#Cc1ccc(OCC(=O)NC(=O)NC2CCS(=O)(=O)C2)cc1 (centres undefined) was tested, and the inhibition was -0.0725% (inactive). For COc1cc(C(=O)N(C)Cc2cccc(OC)c2OC)ccc1OCC(=O)Nc1cccc(C(F)(F)F)c1, the inhibition was -114% (inactive). For Oc1c(C(c2ccco2)N2CCC3(CC2)OCCO3)sc2ncnn12 (centres undefined), the inhibition was -33.4% (inactive). In the case of CCn1c(COc2ccccc2)nnc1SCC(=O)Nc1ccc2c(c1)OCCO2, the inhibition is reported as -3.91% (inactive). Cc1ccc(OCc2cc(C(=O)N(C)CCn3ccnc3C)no2)cc1C was tested, and the inhibition was -0.532% (inactive). For CCNc1nc(N)nc(-c2cc(Cl)ccc2OC)n1, the inhibition was 4.24% (inactive). With COc1ccccc1NC(=O)CSc1nc2sc3c(c2c(=O)n1-c1ccccc1)CCN(C)C3 the inhibition was 99% (active). For O=C1CCC/C=C\C[C@@H](CC(=O)N(CCO)Cc2ccccc2)C(=O)NCCO1, the inhibition was 0.845% (inactive). NCCCCCC(=O)N/N=C/c1ccc2nccnc2c1 was tested, and the inhibition was 0.997% (inactive). C=CCC[C@H](Cc1ccc(F)cc1)C(=O)OC[C@@H](NC(=O)[C@@H](CC=C)CC(=O)N[C@H](CO)Cc1ccccc1)C(C)(C)C was tested, and the inhibition was 2.91% (inactive). With O=C1CSC(c2ccccc2)N1c1nc(-c2ccc(Cl)cc2Cl)cs1 (centres undefined) the inhibition was -3% (inactive). For CCN(CC(=O)Nc1ccc(OC)cc1)C(=O)c1ccc(Cl)c(S(=O)(=O)N2CCCC2)c1, the inhibition was -0.437% (inactive). COc1ccc([C@H]2CC(=O)C=C(c3ccc(CO)cc3)C2)cc1 was tested, and the inhibition was -0.829% (inactive). For COCCCn1c(SCC(=O)Nc2ccccc2)nnc1-c1ccncc1, the inhibition was -6.22% (inactive). In the case of Cc1ccc(N2C(=O)C3CC3C2=O)cc1 (centres undefined), the inhibition is reported as -2.01% (inactive). With CCOC(=O)N1CCN(CC(=O)Nc2cc(C)nn2-c2nc3ccccc3s2)CC1 the inhibition was 7.49% (inactive). O=C(CSc1nnc(-c2cccs2)n1Cc1ccco1)c1ccc2c(c1)OCO2 was tested, and the inhibition was 0.1% (inactive). In the case of COCC(=O)Nc1ccc(Br)cc1, the inhibition is reported as -12.4% (inactive). With O=C(Cn1nnc(-c2ccccc2)n1)NC(=O)NC1CCCC1 the inhibition was -9.99% (inactive). For COc1ccc(N=Cc2c(O)[nH]c3ccccc23)cc1OC, the inhibition was 99.3% (active). For CCCCC/C=C/C1=CC(=O)C[C@H](c2ccc(Cl)cc2)C1, the inhibition was 5.58% (inactive). With Cc1ccc(CSCC(N)C(=O)O)cc1 (centres undefined) the inhibition was 99.1% (active). In the case of Cc1ccc(C)c(C(=O)COC(=O)Cn2[nH]c(=O)c3ccccc3c2=O)c1, the inhibition is reported as -2.55% (inactive). For O=C(/C=C/c1ccccc1)c1ccoc1, the inhibition was 13.2% (inactive). In the case of CN(CC(=O)Nc1ccc(OC(F)F)cc1)S(=O)(=O)/C=C/c1ccccc1, the inhibition is reported as 0.776% (inactive). In the case of O=C(/C=C/Sc1ncn[nH]1)c1ccc(Cl)cc1, the inhibition is reported as 98.6% (active). In the case of Cc1ccc(NNC(=O)c2cccs2)cc1Cl, the inhibition is reported as 2.62% (inactive). In the case of COc1ccc(C)cc1NC(=O)CCCN1C(=O)NC(C)(C)C1=O, the inhibition is reported as 0.111% (inactive). CS(=O)(=O)N(CC(=O)N1CCc2ccccc2C1)c1ccc(Br)cc1 was tested, and the inhibition was -3.9% (inactive). CCOC(=O)C1CCN(CC(=O)Nc2ccc(OC)c(S(=O)(=O)N3CCCCC3)c2)CC1 was tested, and the inhibition was -8.75% (inactive). C=CCC[C@H](Cc1ccc(F)cc1)C(=O)OC[C@@H](Cc1c[nH]c2ccccc12)NC(=O)[C@H](CC=C)CC(=O)N[C@H](CO)Cc1ccccc1 was tested, and the inhibition was 1.04% (inactive). COc1ccc(NC(=O)c2cc(-c3ccc(C)cc3)on2)cc1 was tested, and the inhibition was -7.55% (inactive). With CCOC(=O)N1CCN(C(=O)c2ccc3c(c2)N(Cc2ccc(C)cc2)CCS3)CC1 the inhibition was 93.4% (active). For Cc1ccc(C)c(S(=O)(=O)N2CCN(c3ncnc4sccc34)CC2)c1, the inhibition was -13.7% (inactive). Cc1ccc2nc(N3C(=O)C(O)=C(C(=O)c4ccco4)C3c3cccc(O)c3)sc2c1 (centres undefined) was tested, and the inhibition was 71.5% (inactive). CC(=O)N1CCc2c(sc(NC(=O)CCS(=O)(=O)c3ccc(C)cc3)c2C(N)=O)C1 was tested, and the inhibition was -33.3% (inactive). With Cc1ccc(CNC(=O)COC(=O)C2CCC2)cc1 the inhibition was 2.97% (inactive). In the case of COc1ccccc1NC(=O)CC(NCCN(C)C)C(=O)O (centres undefined), the inhibition is reported as -8.47% (inactive). Cc1ccccc1-c1n[nH]c(=S)n1C was tested, and the inhibition was 93.4% (active). With CC(C)n1c(NCc2c[nH]c3ccccc23)nc2ccccc21 the inhibition was 97.9% (active). COCCCN(C(=O)CSCc1ccc(C)cc1)c1c(N)n(Cc2ccccc2)c(=O)[nH]c1=O was tested, and the inhibition was 46.2% (inactive). For COc1ccccc1CNC(=O)COC(=O)c1cccs1, the inhibition was 20.2% (inactive). CC(C)Cc1nc(N2CCOCC2)c(C#N)c2c1CCC2 was tested, and the inhibition was -5.9% (inactive). Cc1cc(C)c(C#N)c(SCC(=O)Nc2ccccc2)n1 was tested, and the inhibition was -3.28% (inactive). For Cc1ccc2nc(NC(=O)CSc3nc(=O)n(CCCN(C)C)c4c3CCC4)sc2c1, the inhibition was 97.3% (active). In the case of O=C(Nc1ccn(Cc2ccccc2)n1)c1n[nH]c([N+](=O)[O-])c1Cl, the inhibition is reported as 93.5% (active). With COc1cccc2[nH]c(C(=O)NCCc3ccccc3)cc12 the inhibition was -7.11% (inactive). COC(=O)CN1C(=O)C(O)=C(C(C)=O)C1c1ccc([N+](=O)[O-])cc1 (centres undefined) was tested, and the inhibition was -8.67% (inactive). With CCn1c(CN2C(=O)CSc3ccccc32)n[nH]c1=S the inhibition was 91.7% (active). CCOc1ccc(NC(=O)CN2CCN(CC(=O)Nc3ccc(OC)cc3)CC2)cc1 was tested, and the inhibition was -10.2% (inactive). With COc1ccc(OC)c(NC(=O)COC(=O)Cc2ccsc2)c1 the inhibition was -0.814% (inactive). O=C1CC[C@H](O)CCN1[C@H](CSc1ccc(Br)cc1)Cc1ccccc1 was tested, and the inhibition was 11.4% (inactive). With C=CC[C@@H](CC(=O)N[C@@H](CO)Cc1ccccc1)C(=O)NCCOC(=O)[C@@H](CC=C)CC(=O)OC(C)(C)C the inhibition was 0.56% (inactive). For Nc1ccccc1/C=N\N=C/c1ccccc1N, the inhibition was -2.8% (inactive). CCOC(=O)Cc1csc(NC(=O)C(C)(C)C)n1 was tested, and the inhibition was -0.763% (inactive). With O=c1c2ccccc2ccc2ccc(P(=O)(O)O)cc12 the inhibition was -13.1% (inactive). For CC(=O)Nc1ccc(S(=O)(=O)Nc2nc(-c3ccc(C(C)(C)C)cc3)cs2)cc1, the inhibition was 14.9% (inactive). With O=C1CCCC(O)=C1N=Nc1ccc2ncsc2c1 the inhibition was 97.4% (active). With CCCCN1C(=O)/C(=C2/Sc3ccc(Cl)cc3N2CC)SC1=S the inhibition was -23.2% (inactive). COc1ccc(C(=O)NCc2ccc(C)cc2)cc1S(=O)(=O)N1CCCC1 was tested, and the inhibition was -2.12% (inactive). With N/C(Cc1ccc([N+](=O)[O-])cc1)=N\OC(=O)COc1ccc2ccccc2c1 the inhibition was -17.6% (inactive). With Cc1ccc(O)c(CNc2nc3ccccc3n2C)c1 the inhibition was 90.7% (active). For O=C(NNC(=O)c1cccc(S(=O)(=O)Nc2ccc(Cl)cc2)c1)c1ccc(=O)[nH]c1, the inhibition was -5.3% (inactive). With CS(=O)(=O)c1ccc(Cl)c(NC(=O)COC(=O)c2ncc(Cl)c(Cl)c2Cl)c1 the inhibition was 0.688% (inactive). In the case of Cc1cc(/C=C2\SC(=O)N(C)C2=O)c(C)n1-c1cccc(C(=O)O)c1, the inhibition is reported as 81.6% (active). For CCOc1ccc(NC(=O)c2ccc(NC(=O)COC(=O)c3ccc(NC(=O)CC#N)cc3)cc2)cc1, the inhibition was 1.83% (inactive). S=C(NCC1CCCO1)N1CCN(c2ccc(Cl)c(Cl)c2)CC1 (centres undefined) was tested, and the inhibition was 0.527% (inactive). With CCc1ccc(NC(=O)Cn2ncn3c(cc4ccccc43)c2=O)cc1 the inhibition was 3.26% (inactive). In the case of COc1cccc(N2CCN(C(=O)C3CCCN(S(=O)(=O)c4cnc[nH]4)C3)CC2)c1 (centres undefined), the inhibition is reported as 98.9% (active). In the case of Oc1c(C=Nc2cccc3nsnc23)ccc2ccccc12, the inhibition is reported as 25.2% (inactive). In the case of CCN(CC)S(=O)(=O)c1ccc2[nH]c(=O)cc(C(=O)N(C)C3CCS(=O)(=O)C3)c2c1 (centres undefined), the inhibition is reported as -1.56% (inactive). For Nc1nc(SCC(=O)NNc2c(Cl)cc(Cl)cc2Cl)n[nH]1, the inhibition was 95.6% (active). In the case of COCCn1c(SCC(=O)N2CCCCCC2)nc2c(c1=O)SCC2, the inhibition is reported as -0.691% (inactive). With Cc1ccc(S(=O)(=O)NCC(=O)NNC(=O)c2ccc(Br)cc2)cc1C the inhibition was -2.29% (inactive). In the case of O=C(NC(=O)c1ccccc1)NC(=O)c1ccccc1, the inhibition is reported as 0.464% (inactive). For COC(=O)c1ccc(C(NC(=O)OCc2ccccc2)/C(C)=C/[C@@H](C)C(=O)NCc2ccc(OC)c(OC)c2)cc1 (some centres undefined), the inhibition was -2.17% (inactive). With Cc1c(NC(=O)CN(C)CC(=O)Nc2ccc(F)c(F)c2F)c(=O)n(-c2ccccc2)n1C the inhibition was -2.04% (inactive).
